Laboratory results published in PubChem BioAssay (NCATS).
Values without a mark were called inactive. Records with an inconclusive call do not appear. Entries that show only a call come without a potency. Active and inactive are the calls of the source. Unless noted, calls follow the shape of the dose curve; as a rule, active = well fitted curve in the direction sought with a large enough effect; inconclusive = small, poorly fitted or top-dose-only effect, or another doubt; inactive = no such curve, though single readings can be large; an effect the other way counts as inactive or inconclusive.

Key:
[1] = qHTS assay for small molecule disruptors of the mitochondrial membrane potential - 1 hr assay (AID 651754; calls by dose curve; also: nearly all actives have a fitted effect of over 35% in size; also: potency is read from the fitted curve at half-maximal effect)
How it was run: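 In this qHTS format, a 1 hr compound treatment of HepG2 cells precedes Mito-MPS staining, and membrane potential is judged from aggregate (red) against monomer (green) fluorescence intensity.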

[2] = qHTS assay for small molecule disruptors of the mitochondrial membrane potential - 5 hr assay (AID 651755; calls by dose curve; also: nearly all actives have a fitted effect of over 40% in size; also: potency is read from the fitted curve at half-maximal effect)
How it was run: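 Seed HepG2 overnight, add compound, incubate 5 hr at 37C and 5% CO2, stain 30 min with Mito-MPS, then measure monomer (490/535 nm) and aggregate (540/590 nm) fluorescence.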

[3] = qHTS assay to identify small molecules that stimulate interleukin-8 (IL-8) secretion (AID 651758; active = well fitted activation curve with a large enough effect in the signal ratio; the % refers to the signal ratio)
How it was run: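 Quantitative HTS in THP-1 monocytic cells at 2000 cells per well, with 16 hrs compound incubation at 37 C. IL-8 in the medium was then quantified by HTRF immunoassay, read after 1-3 hrs at room temperature.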

[4] = qHTS assay for environmental chemicals that activate the Aryl hydrocarbon Receptor (AhR) signaling pathway (AID 651777); conditions: 1A2-DRE human hepatoma cells, luciferase, 24 h; activation: active compounds read high; also: nearly all actives have a fitted effect of over 15% in size
How it was run: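 Human hepatoma 1A2-DRE cells stably carrying a DRE/CYP1A2 promoter–luciferase reporter, 1,200 cells/well, exposed to compound 24 hr at 37 C. Luciferase read by One-Glo luminescence after 30 min at room temperature; increased signal marks AhR activation.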

[5] = molecular target: Peroxisome proliferator-activated receptor alpha (Homo sapiens) (UniProt Q07869); assay: qHTS assay for small molecule agonists of the peroxisome proliferator-activated receptor alpha (PPARalpha) signaling pathway (AID 651778); conditions: PathHunter PPARalpha complementation, chemiluminescence, 6 h; active compounds read high
Sequence of Peroxisome proliferator-activated receptor alpha (Homo sapiens) (Q07869 whole entry, looked up): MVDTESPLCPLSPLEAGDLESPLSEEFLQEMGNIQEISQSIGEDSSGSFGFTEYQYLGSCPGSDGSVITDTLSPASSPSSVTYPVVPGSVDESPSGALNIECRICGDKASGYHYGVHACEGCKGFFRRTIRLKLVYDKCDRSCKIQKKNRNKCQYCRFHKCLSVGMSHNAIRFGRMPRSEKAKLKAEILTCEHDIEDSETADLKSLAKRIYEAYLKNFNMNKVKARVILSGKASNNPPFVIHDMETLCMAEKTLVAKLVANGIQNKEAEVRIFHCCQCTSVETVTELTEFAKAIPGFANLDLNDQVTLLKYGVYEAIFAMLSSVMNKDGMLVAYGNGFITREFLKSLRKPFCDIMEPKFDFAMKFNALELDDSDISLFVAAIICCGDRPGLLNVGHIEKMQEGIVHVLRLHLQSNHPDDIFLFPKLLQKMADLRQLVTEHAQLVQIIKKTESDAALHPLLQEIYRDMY
How it was run: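 Cells plated at 2,000/well and held overnight at 37 C, 5% CO2, then compound added by pin tool for 6 hr; after PathHunter detection reagent and 60 min at room temperature, chemiluminescence from enzyme complementation was read.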

[6] = molecular target: Nuclear receptor ROR-gamma (Homo sapiens) (UniProt P51449); assay: qHTS assay for small molecule antagonists of the retinoid-related orphan receptor gamma (ROR-gamma) signaling pathway (AID 651802);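 also: CHO cells with doxycycline-induced ROR-gamma expression; luciferase reporter luminescence driven by ROR response element; series mostly up to about 92 µM; nearly all actives have a fitted effect of over 60% in size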
Sequence of Nuclear receptor ROR-gamma (Homo sapiens) (P51449 whole entry, looked up): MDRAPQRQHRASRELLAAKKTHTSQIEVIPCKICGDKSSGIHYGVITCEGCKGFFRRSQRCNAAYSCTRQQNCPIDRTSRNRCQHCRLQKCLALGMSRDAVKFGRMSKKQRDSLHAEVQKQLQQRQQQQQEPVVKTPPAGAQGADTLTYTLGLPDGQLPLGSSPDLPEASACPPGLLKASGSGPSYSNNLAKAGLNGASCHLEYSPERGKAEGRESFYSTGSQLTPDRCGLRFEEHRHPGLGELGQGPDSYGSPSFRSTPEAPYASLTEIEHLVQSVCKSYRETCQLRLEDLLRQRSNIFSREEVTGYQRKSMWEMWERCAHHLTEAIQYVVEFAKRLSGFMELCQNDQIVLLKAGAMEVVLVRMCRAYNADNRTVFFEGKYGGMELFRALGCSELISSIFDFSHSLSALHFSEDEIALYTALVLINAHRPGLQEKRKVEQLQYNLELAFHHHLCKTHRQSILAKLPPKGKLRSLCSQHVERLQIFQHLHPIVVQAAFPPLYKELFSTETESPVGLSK
How it was run: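 Doxycycline-induced reporter activity in engineered CHO cells (TET-inducible ROR, RORE-LUC) was measured by luminescence after 16hr compound exposure at 37C.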

[7] = qHTS assay for small molecule agonists of the antioxidant response element (ARE) signaling pathway measured by Nrf2-dependant transcriptional activity (AID 720636; active = well fitted curve in the direction sought with a large enough effect in the repeat runs; an effect the other way counts as inactive or inconclusive)
How it was run: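 ARE-luc HepG2 cells carrying an Nrf2-responsive luciferase reporter, in medium with 1% dialyzed FBS, exposed to compound for 16 hr at 37 C, 5% CO2. Luminescence read 30 min after ONE-Glo addition.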

[8] = qHTS assay for small molecule agonists of the antioxidant response element (ARE) signaling pathway measured by Nrf2-dependant transcriptional activity - cell viability counter screen (AID 720653; active = well fitted curve in the direction sought with a large enough effect in the repeat runs; an effect the other way counts as inactive or inconclusive); conditions: ARE-bla HepG2 viability, CellTiter-Glo ATP luminescence, 16 h; active compounds read low
How it was run: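 ARE-bla HepG2 cells (2,000/well) rested 5 hrs at 37C/5% CO2, then exposed to compounds in DMSO for 16 hrs. Viability was read in the same wells as intracellular ATP by luminescence, 30 min at room temperature after reagent addition.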

[9] = qHTS assay for cell viability of HEK293 cells (AID 743288); conditions: ATP luminescence (CellTiter-Glo), 18 h, active compounds read low; also: nearly all actives have a fitted effect of over 50% in size
How it was run: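 ATP luminescence (CellTiter-Glo) reports metabolically competent cell number after parental HEK293 cells, 2,000/well, were treated with DMSO-dissolved compounds for 18 h at 37 C; reagent incubation 30 min, room temperature.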

[10] = qHTS assay for cell viability of the p53RE-bla HCT-116 cell line (AID 743292); also: nearly all actives have a fitted effect of over 55% in size
How it was run: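 CellSensor p53RE-bla HCT-116 cells (4,000/well) pre-incubated 5 h at 37 C, then exposed to compounds in DMSO for 16 h at 37 C. Viability read as ATP content by CellTiter-Glo luminescence after 30 min at room temperature.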

[11] = molecular target: Nuclear receptor subfamily 1 group I member 2 (Rattus norvegicus) (UniProt Q9R1A7); assay: qHTS assay for small molecule activators of the rat pregnane X receptor (rPXR) signaling pathway (AID 651751; call rule not given here); conditions: rPXR reporter cells, luciferase (One-Glo), 24 h
Sequence of Nuclear receptor subfamily 1 group I member 2 (Rattus norvegicus) (Q9R1A7 whole entry, looked up): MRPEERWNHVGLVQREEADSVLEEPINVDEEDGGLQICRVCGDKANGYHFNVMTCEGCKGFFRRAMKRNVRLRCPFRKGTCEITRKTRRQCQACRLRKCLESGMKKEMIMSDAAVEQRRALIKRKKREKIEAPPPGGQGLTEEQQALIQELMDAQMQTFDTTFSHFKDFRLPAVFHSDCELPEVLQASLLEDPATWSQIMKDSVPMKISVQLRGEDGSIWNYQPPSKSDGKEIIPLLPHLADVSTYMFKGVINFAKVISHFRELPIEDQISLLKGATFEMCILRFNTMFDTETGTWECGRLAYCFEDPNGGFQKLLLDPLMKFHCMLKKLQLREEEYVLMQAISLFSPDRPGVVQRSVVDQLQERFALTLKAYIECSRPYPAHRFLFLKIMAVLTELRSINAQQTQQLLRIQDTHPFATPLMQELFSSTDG

[12] = qHTS assay for small molecule activators of the human pregnane X receptor (PXR) signaling pathway (AID 720659; call rule not given here)
[13] = molecular target: Tumor necrosis factor (Homo sapiens) (UniProt P01375); assay: qHTS assay to identify small molecules that stimulate Tumor Necrosis Factor-alpha (TNF-alpha) secretion (AID 651757; active = well fitted curve in the direction sought with a large enough effect in the signal ratio; the % refers to the signal ratio)
Sequence of Tumor necrosis factor (Homo sapiens) (P01375 whole entry, looked up): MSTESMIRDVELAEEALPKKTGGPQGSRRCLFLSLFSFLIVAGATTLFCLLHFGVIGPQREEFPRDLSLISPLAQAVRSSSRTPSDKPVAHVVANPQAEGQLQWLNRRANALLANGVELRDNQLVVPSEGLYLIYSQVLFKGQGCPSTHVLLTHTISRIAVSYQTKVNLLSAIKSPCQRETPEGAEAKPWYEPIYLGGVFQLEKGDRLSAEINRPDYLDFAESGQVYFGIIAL
How it was run: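 Using 3000 THP-1 cells per well, compounds and controls were applied for 17 hrs at 37 C. Detection followed with two labeled anti-TNF-alpha antibodies (cryptate donor, XL665 acceptor) for 3 hr at room temperature, measured by TR-FRET.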

[14] = qHTS assay for small molecule antagonists of the retinoid-related orphan receptor gamma (ROR-gamma) signaling pathway - cell viability counter screen (AID 720652; active = well fitted curve in the direction sought with a large enough effect in the repeat runs; an effect the other way counts as inactive or inconclusive;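 also: CHO reporter cells with doxycycline-induced ROR-gamma expression; series mostly up to about 92 µM; compound exposure lasted 16 hr before ATP read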)
How it was run: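 ATP-based viability readout in the ROR-gamma reporter CHO cells after 16 hr compound exposure under doxycycline induction.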

SMILES	Potency [1]	Potency [2]	Potency [3]	activation [4] [%]	max response [5] [%]	Potency [6]	outcome [7]	max response [8] [%]	max response [9] [%]	Potency [10]	max response [11] [%]	outcome [12]	Potency [13]	Potency [14]
O=[N+]([O-])c1cccc(C(F)(F)F)c1	inactive	inactive	inactive	0.319	2.74	inactive	inactive	14.6	0.368	inactive	-1.97	inactive	–	–
COc1cccc(N)c1	inactive	inactive	–	–	-3.67	inactive	inactive	10.6	-0.119	–	12.1	inactive	inactive	inactive
Cc1ccc2c(c1[N+](=O)[O-])C(=O)c1ccccc1C2=O	1.88 µM (active)	1.33 µM (active)	–	–	-3.62	inactive	–	-12.9	–	inactive	5.79	–	inactive	inactive
CC(C)(O)C(=O)O	inactive	inactive	–	–	4.71	inactive	inactive	–	1.23	inactive	0.872	inactive	inactive	inactive
Cc1ccccc1Br	inactive	inactive	–	-0.782	-3.06	inactive	inactive	-8.12	-0.991	inactive	-1.24	inactive	–	inactive
O=C(Cl)c1ccccc1[N+](=O)[O-]	inactive	inactive	–	0.05	3.57	inactive	inactive	18.8	-5.53	inactive	1.88	inactive	–	inactive
Clc1ccccn1	inactive	inactive	–	–	–	inactive	inactive	-1.74	–	inactive	-2.56	inactive	inactive	inactive
CNc1ccccc1	inactive	inactive	inactive	1.11	-7.07	inactive	inactive	-0.57	-6.52	inactive	4.02	inactive	–	inactive
O=C1OC(=O)c2cc([N+](=O)[O-])ccc21	inactive	inactive	inactive	-0.234	–	inactive	inactive	-1.02	–	inactive	-0.914	inactive	–	inactive
